Bioassay records: PubChem BioAssay, National Center for Advancing Translational Sciences (NCATS)
TDP1 cell noCPT: qHTS for Inhibitors of human tyrosyl-DNA phosphodiesterase 1 (TDP1): qHTS in cells in absence of CPT. Potency, µM (titrated, usually from 46.2 µM), actives largely listed as inhibitors. hit rate 15% among 420,000. DT40 Tdp1-/- hTDP1 cells, no CPT, ATP luminescence, 48 h. AID 686978, 2013; note: nearly all actives have a fitted effect of over 55% in size
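Growth of hTDP1-complemented DT40 Tdp1-knockout cells is measured by ATP luminescence after at least 48 hr compound exposure at 37 °C, with DMSO substituting for the 20 nM CPT used in the parallel screen.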
HT1080NT lethal: kills 2HG-producing HT-1080-NT fibrosarcoma cells; hit rate 1.6% among 360,000; Potency, µM (top dose mostly 46.1 µM), most hits filed as cytotoxic; HT-1080-NT fibrosarcoma viability, CellTiter-Glo ATP luminescence, 48 h;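 note: NT is the 2HG producing partner of a matched IDH1 knockdown line; nearly all actives have a fitted effect of over 55% in size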
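Compounds were tested in concentration-response format on HT-1080-NT cells for 48 hours at 37 degrees C. Cell viability came from CellTiter-Glo luminescence; curves were classified by r2, response magnitude and activity.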
HT1080 IDH1KD tx: toxicity to HT-1080 IDH1 knockdown cells (counter line) | HT-1080 IDH1 knockdown viability, ATP luminescence, 48 h | Potency, µM (series often up to 46.1 µM), most hits filed as cytotoxic | hit rate 2% among 360,000 | AID 686971
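HT-1080-IDH1KD cells (IDH1 knocked down), 750/well in RPMI with 5% FBS, treated with compound 48 h at 37 degrees C. Viability by CellTiter-Glo luminescence, normalised to DMSO and no-cell wells; concentration-response curves classed.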
IL-1B inflam inh: blocks inflammasome-driven IL-1 beta release; activity change, % at 57.5 µM; THP-1 LPS/ATP IL-1B secretion, AlphaLISA, 16 h; hits give low values; hit rate 4.7% among 360,000; in the data active = activity change below about -50%; inconclusive = mostly about -30% to -49%
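Secreted IL-1B measured by AlphaLISA bead assay after 16 h compound exposure of THP-1 cells; compounds (final up to 57.5 uM) added 1 h before LPS (250 ng/mL) and ATP (1.25 mM) stimulation; lower signal means less secretion.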
TDP1 cell CPT: DT40-hTDP1 cell growth loss with CPT | chicken DT40 Tdp1-/-;hTDP1 cells + 20 nM CPT, ATP luminescence, 48 h | Potency, µM (titrated, usually from 46.2 µM), hits mostly inhibitors | hit rate 12% among 420,000; note: nearly all actives have a fitted effect of over 55% in size
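Cell growth measured by CellTiter-Glo luminescence after a minimum 48 h, 37 C compound exposure with 20 nM CPT in Tdp1-knockout DT40 cells stably expressing hTDP1, seeded 400/well; qHTS titration format.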
Each line names hits and unclear results; the compound was inactive in the other large screens. Shown are actives, neighbours in structure and some others; about 19% of the full set was active somewhere. Unless noted, calls come from the whole dose curve; as a rule, active = well fitted curve in the direction sought with a large enough effect; inconclusive = small, poorly fitted or top-dose-only effect, or another doubt; inactive = no such curve, though single readings can be large; an effect the other way counts as inactive or inconclusive.

Cc1cc(S(=O)(=O)N2CCCC2)ccc1OCC(=O)N1CCOCC1	none
COc1ccccc1NC(=O)C1CCCN(S(=O)(=O)c2ccc3[nH]c(=O)ccc3c2)C1 (stereo not drawn)	TDP1 cell noCPT inconclusive, TDP1 cell CPT 21µM
CCCC(C(=O)NCCC(C)C)N(Cc1ccccc1)C(=O)c1snc(C(N)=O)c1N (stereo not drawn)	TDP1 cell noCPT inconclusive, TDP1 cell CPT 18µM
CCOC(=O)c1sc(-c2ccc(OC)cc2)cc1N	IL-1B inflam inh inconclusive, TDP1 cell CPT inconclusive
Cc1ccc(CN2CCCn3nc(C(=O)NCCc4ccccc4Cl)cc3C2=O)cc1	TDP1 cell noCPT 16µM, TDP1 cell CPT 21µM (no result: HT1080NT lethal, HT1080 IDH1KD tx, IL-1B inflam inh)
CCOCCCNC(=O)c1ccc(CS(=O)(=O)Cc2ccccc2F)o1	none
CCOC(=O)c1cc2c(ccn2C)n1CC(=O)Nc1ccc(F)cc1	TDP1 cell CPT 23µM
COC(=O)C(NC(=O)CCc1c(C)nc2c(c(C)nn2-c2ccccc2)c1C)C(C)C (stereo not drawn)	TDP1 cell noCPT 16µM, TDP1 cell CPT 16µM
CC1CC(C)CN(C(=O)C(C)N(C)CC(=O)Nc2ccc(F)cc2)C1 (stereo not drawn)	TDP1 cell noCPT inconclusive
Cc1ccc(C(=O)NCC(=O)OCC(=O)Nc2ccc3[nH]c(=O)[nH]c3c2)cc1	none
COCCNC(=O)c1cc2c(-c3ccc(Cl)cc3)nn(C)c2s1	TDP1 cell noCPT inconclusive, TDP1 cell CPT inconclusive
CNC(=O)c1cc(C(=O)c2ccc(F)cc2Cl)c[nH]1	none
Cc1c(C(=O)N(C)c2ccc(Cl)cc2)cnn1-c1ccccc1	TDP1 cell noCPT 4.6µM, TDP1 cell CPT inconclusive
COc1cc(N)c(C(=O)c2nccc3cc(OC)c(OC)cc23)cc1OC	none
N#CC1=C2SC=C(c3ccc(Br)cc3)N2CCCC1=O	TDP1 cell noCPT 23µM, TDP1 cell CPT inconclusive
CCCCCCCCN1C(=O)[C@H](CC(=O)NCc2cccs2)C[C@@]2(C(=O)OC)CCCCC=C12	TDP1 cell noCPT 15µM, HT1080NT lethal inconclusive, HT1080 IDH1KD tx inconclusive, TDP1 cell CPT 16µM
COc1cccc2cc(C(=O)NCCc3c[nH]c4ccccc34)c(=O)oc12	TDP1 cell noCPT inconclusive, HT1080 IDH1KD tx inconclusive, TDP1 cell CPT inconclusive
COc1ccc(NC(NC(=O)c2ccc(OC)cc2)C(Cl)(Cl)Cl)cc1 (stereo not drawn)	TDP1 cell noCPT inconclusive, IL-1B inflam inh -78, TDP1 cell CPT inconclusive
O=C(Nc1ccncc1)C1CCCN(S(=O)(=O)c2cccc3cccnc23)C1 (stereo not drawn)	TDP1 cell noCPT 1.64µM, HT1080NT lethal 3.26µM, HT1080 IDH1KD tx inconclusive, TDP1 cell CPT 1.84µM
Cc1ccc(F)c(S(=O)(=O)NC(=O)C2(C)CCN2C(=O)Cc2cccc3ccccc23)c1 (stereo not drawn)	none
CCC1CN(C(=O)N2CCC(C(=O)NCCC3=CCCCC3)CC2)c2cc(C)ccc2O1 (stereo not drawn)	TDP1 cell noCPT 15µM, TDP1 cell CPT 15µM (no result: HT1080NT lethal, HT1080 IDH1KD tx, IL-1B inflam inh)
Cc1nn(-c2cc(N3CCCCCC3)ccc2[N+](=O)[O-])c(=O)c2ccccc12	none
COc1cccc(/C=C2\SC(=S)N(CCCC(=O)N3CCCC3)C2=O)c1	TDP1 cell noCPT 21µM, IL-1B inflam inh -91, TDP1 cell CPT inconclusive
COc1ccc(-c2nc3c(Cl)cc(C(F)(F)F)cn3c2Cc2cccc(F)c2)cc1OC	TDP1 cell noCPT 18µM, IL-1B inflam inh inconclusive, TDP1 cell CPT 23µM
[O-][n+]1cccc2c(Br)cc(Br)c(O)c21	TDP1 cell noCPT inconclusive, IL-1B inflam inh -62, TDP1 cell CPT inconclusive
CCc1[nH]nc2c1C(C(C)C)C(C#N)=C(N)O2 (stereo not drawn)	TDP1 cell noCPT inconclusive, IL-1B inflam inh -84, TDP1 cell CPT inconclusive
Oc1cccc(NC(=S)Nc2ccc(SC(F)F)cc2)c1	TDP1 cell noCPT inconclusive, IL-1B inflam inh -58
Cc1ccc(C(=O)N2CCN(c3ccc4c(c3)C3CC4CCN3C(=O)OCc3ccccc3)CC2)cc1 (stereo not drawn)	TDP1 cell noCPT 15µM, HT1080NT lethal inconclusive, HT1080 IDH1KD tx inconclusive, TDP1 cell CPT 16µM
O=C1c2ccccc2N2C(=O)c3ccccc3C2N1O (stereo not drawn)	none
CSCCC(NS(=O)(=O)c1cccc(C(F)(F)F)c1)C(=O)N(C)Cc1ccc2c(c1)OCCO2 (stereo not drawn)	TDP1 cell noCPT inconclusive, TDP1 cell CPT inconclusive
COc1ccccc1N1CCN(S(=O)(=O)c2ccc([N+](=O)[O-])cc2)CC1	TDP1 cell noCPT inconclusive, TDP1 cell CPT inconclusive
CCOc1ccc2oc(C(=O)OC(C(=O)NC(N)=O)C(C)C)c(C)c2c1 (stereo not drawn)	none
CCOc1ccc(NC(=O)CN(c2ccc(CC)cc2)S(=O)(=O)c2c(C)noc2C)cc1	TDP1 cell noCPT 13µM, TDP1 cell CPT 12µM (no result: HT1080NT lethal, HT1080 IDH1KD tx, IL-1B inflam inh)
COc1ccccc1CC(=O)Nc1ccc2nc(Nc3cccc(Cl)c3)cc(C)c2c1	TDP1 cell noCPT 16µM, TDP1 cell CPT 21µM (no result: HT1080NT lethal, HT1080 IDH1KD tx, IL-1B inflam inh)
Cn1nc(C(F)(F)F)c2cc(C(=O)Nc3ccc(C(F)(F)F)cc3)sc21	TDP1 cell noCPT 20.6µM, HT1080NT lethal inconclusive, HT1080 IDH1KD tx inconclusive, IL-1B inflam inh inconclusive, TDP1 cell CPT inconclusive
CCOC(=O)c1ccc(NC(=O)C2CC2)cc1	TDP1 cell noCPT 6.5µM, TDP1 cell CPT 8.2µM
